CRFBP-R2 block – blocks CRF-induced signaling of the CRF-BP/CRF-R2 complex | HEK293 CRF-R2/CRF-BP, CRF-induced calcium fluorescence | inhibition, % at 11.8 µM | 350,000 compounds, 0.59% hits | AID 588475;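 active = inhibition of the ligand-induced calcium signal above about 50% at the single tested concentration, limit read from the data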
ABHD5-PLIN5 inh – inhibitors of human ABHD5-perilipin-5 interaction | Q00G26+Q8WTS1 | Split G. princeps luciferase complementation, luminescence, 4 h | inhibition, % at 4 µM | 360,000 compounds, 0.78% hits | AID 602281;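 active = inhibition above the mean inhibition across every tested compound plus 3 SD, cut at about 22% in these data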;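 note: 0% = DMSO only wells and the 100% control is not disclosed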
NOD2 RIPK2 PPI – inhibitors of human NOD2-RIPK2 interaction. 360,000 compounds, 0.38% hits. CHO BLA complementation NOD2-RIPK2, CCF4 ratio. inhibition, % at 4.98 µM. O43353; in the data active = inhibition above about 21%;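 note: 0% = vehicle only and 100% = reference blocker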
m5-HT2A agonist – mouse HTR2A agonism via beta-arrestin recruitment; P35363; CHO-K1 mHTR2A beta-arrestin complementation, luminescence; percent of 30 µM serotonin response; activation, % at 7.6 µM; 360,000 compounds, 0.66% hits; AID 624169;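 active = activation above a run cutoff, the mean activation of all tested compounds plus 3 SD, cut at about 14% in these data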;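 note: 0% = plate median of compound wells and 100% = 30 µM serotonin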
Target sequence (P35363 whole entry, looked up): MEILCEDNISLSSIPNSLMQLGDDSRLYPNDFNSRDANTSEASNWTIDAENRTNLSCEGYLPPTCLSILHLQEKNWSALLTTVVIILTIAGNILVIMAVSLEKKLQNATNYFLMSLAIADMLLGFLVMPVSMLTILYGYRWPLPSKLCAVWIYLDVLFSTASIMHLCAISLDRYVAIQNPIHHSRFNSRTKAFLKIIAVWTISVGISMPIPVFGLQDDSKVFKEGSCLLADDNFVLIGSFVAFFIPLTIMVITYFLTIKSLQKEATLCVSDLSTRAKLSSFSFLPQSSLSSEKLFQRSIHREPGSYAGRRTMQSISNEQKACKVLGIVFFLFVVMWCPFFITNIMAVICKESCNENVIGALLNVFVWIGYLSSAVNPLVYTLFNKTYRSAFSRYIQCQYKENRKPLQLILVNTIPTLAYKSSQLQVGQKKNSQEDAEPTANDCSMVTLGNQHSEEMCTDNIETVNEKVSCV
TLR4 MyD88 comp – TLR4-MyD88 interaction inhibition in cells. O00206+Q99836. HeLa CL3-4 TLR4/MyD88 BLA complementation, FRET ratio. inhibition, % at 8.4 µM. 200,000 compounds, 0.18% hits. AID 861; in the data active = inhibition above about 25%;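 note: 0% = vehicle and 100% = reference inhibitor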
TLR9-MyD88 inh – blocks human TLR9 binding to MyD88 | CHO BLA complementation TLR9-MyD88, CCF4 FRET ratio | inhibition, % at 4.98 µM | 340,000 compounds, 0.21% hits | AID 504734;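 active = inhibition above the mean over all tested compounds plus 3 SD, cut at about 21% in these data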;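 note: 0% = DMSO only wells and 100% = clavulanate BLA inhibitor control wells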
NOD2 RIPK2 conf – confirmation of human NOD2-RIPK2 interaction inhibitors; CHO cells, NOD2-RIPK2 BLA complementation, CCF4 FRET; shares compounds with NOD2 RIPK2 PPI; 1,200 compounds, 70% hits; inhibition, % at 4.98 µM;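 active = mean inhibition across replicates above a set limit taken from the earlier primary screen, cut at about 21% in these data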;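 note: 0% = DMSO-only wells and the high end = clavulanate BLA-blocked wells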
BLA counter – hits BLA reporter in NOD2-RIPK2 inhibitor counterscreen; shares compounds with NOD2 RIPK2 PPI; CHO BLA reporter, CCF4 FRET ratio; inhibition, % at 4.98 µM; 1,200 compounds, 57% hits;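 active = mean inhibition above the low-control mean inhibition plus three low-control SD, cut at about 11% in these data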;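 note: 0% = DMSO only wells and 100% = clavulanate high control wells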
Active calls of the source: *. Compounds with a hit are over-represented: about 2.4% of the library has one in this group of screens.

Results for CC(C)(C)NC(=O)C(c1ccncc1)n1c(=O)c(-c2cc3ccccc3[nH]2)nc2ccccc21 (stereo not given) ?
ABHD5-PLIN5 inh: 1; NOD2 RIPK2 PPI: 49*; m5-HT2A agonist: 2; NOD2 RIPK2 conf: 48*; BLA counter: 68*

What do the screens show for `CCOc1ccccc1C(=O)NC(C(=O)OCn1nnc2ccccc2c1=O)C(C)C` (stereo not given)?
CRFBP-R2 block: 0; ABHD5-PLIN5 inh: -5; NOD2 RIPK2 PPI: 5; m5-HT2A agonist: 2; TLR9-MyD88 inh: -5

What do the screens show for `Cc1nn(-c2cc(N3CCCC3)ccc2[N+](=O)[O-])c(=O)c2ccccc12`?
CRFBP-R2 block: -5; ABHD5-PLIN5 inh: 8; NOD2 RIPK2 PPI: -1; m5-HT2A agonist: 4; TLR4 MyD88 comp: 2; TLR9-MyD88 inh: -4

Results for CCN(CC)c1ccc(C=C(c2nnnn2-c2ccc(C)cc2)c2nnnn2-c2ccc(C)cc2)cc1 ?
CRFBP-R2 block: -18; ABHD5-PLIN5 inh: 7; NOD2 RIPK2 PPI: 22*; m5-HT2A agonist: -6; TLR4 MyD88 comp: 18; TLR9-MyD88 inh: 19; NOD2 RIPK2 conf: 28*; BLA counter: 34*

How did O=C(NCc1ccccc1)C(c1ccccc1F)n1c(=O)c(-c2cc3ccccc3[nH]2)nc2ccccc21 (stereo not given) do in these assays?
ABHD5-PLIN5 inh: 1; NOD2 RIPK2 PPI: 53*; m5-HT2A agonist: -5; NOD2 RIPK2 conf: 48*; BLA counter: 70*

Results for Nc1ccc2nc3c(=O)n(CCc4ccccc4)c(=O)[nH]c3nc2c1 ?
CRFBP-R2 block: -143; ABHD5-PLIN5 inh: -14; NOD2 RIPK2 PPI: 38*; m5-HT2A agonist: 7; NOD2 RIPK2 conf: 36*; BLA counter: 35*

How did COc1ccc(/C=C/C(=O)c2ccccn2)cc1 do in these assays?
CRFBP-R2 block: -5; ABHD5-PLIN5 inh: 7; NOD2 RIPK2 PPI: 5; m5-HT2A agonist: -6; TLR4 MyD88 comp: 7; TLR9-MyD88 inh: 10

How did CC(=O)Cn1cnc2c(sc3nc(C)cc(C)c32)c1=O do in these assays?
CRFBP-R2 block: 4; ABHD5-PLIN5 inh: -7; NOD2 RIPK2 PPI: -4; m5-HT2A agonist: -1; TLR9-MyD88 inh: -15

Results for CCOc1ccccc1C=NNC(=O)C(=O)NN=Cc1ccccc1OCC ?
CRFBP-R2 block: 18; ABHD5-PLIN5 inh: -1; NOD2 RIPK2 PPI: 24*; m5-HT2A agonist: 1; TLR9-MyD88 inh: -5; NOD2 RIPK2 conf: -10; BLA counter: -9

What do the screens show for `N#C/C(=C/c1ccc(CNC(=O)C(=O)Nc2cc(Cl)cc(Cl)c2)o1)C(=O)NCc1cccnc1`?
CRFBP-R2 block: 13; ABHD5-PLIN5 inh: 0; NOD2 RIPK2 PPI: -3; m5-HT2A agonist: 1; TLR4 MyD88 comp: 6; TLR9-MyD88 inh: 4

How did Cc1ccc(SC(C)C(=O)Nc2ccccc2-c2ccccc2)cc1 (stereo not given) do in these assays?
CRFBP-R2 block: -1; ABHD5-PLIN5 inh: -9; NOD2 RIPK2 PPI: 43*; m5-HT2A agonist: -9; TLR4 MyD88 comp: -10; TLR9-MyD88 inh: -6; NOD2 RIPK2 conf: 3; BLA counter: -3

How did O=C(Nc1ccccc1C(=O)O)c1cccc(NC(=O)c2ccccc2Br)c1 do in these assays?
CRFBP-R2 block: 1; ABHD5-PLIN5 inh: 8; NOD2 RIPK2 PPI: 2; m5-HT2A agonist: 2; TLR9-MyD88 inh: -9

Results for CC(C)C(=O)N1CCN(c2ccc(NC(=O)c3ccc([N+](=O)[O-])o3)cc2Cl)CC1 ?
CRFBP-R2 block: 4; ABHD5-PLIN5 inh: -4; NOD2 RIPK2 PPI: 26*; m5-HT2A agonist: -6; TLR4 MyD88 comp: 17; TLR9-MyD88 inh: 6; NOD2 RIPK2 conf: 23*; BLA counter: 8

What do the screens show for `COc1ccc(NC(=O)c2cc(OC)c(OC)c(OC)c2Br)cc1OC`?
CRFBP-R2 block: -3; ABHD5-PLIN5 inh: -1; NOD2 RIPK2 PPI: -3; m5-HT2A agonist: 3; TLR4 MyD88 comp: 0; TLR9-MyD88 inh: 1

What do the screens show for `Nc1nc2ncccn2c1-c1ccc(F)c(F)c1`?
ABHD5-PLIN5 inh: 6; NOD2 RIPK2 PPI: 28*; m5-HT2A agonist: -4; NOD2 RIPK2 conf: 19; BLA counter: 20*

What do the screens show for `O=C(CN(c1cccc(C(F)(F)F)c1)S(=O)(=O)c1ccc(Cl)c([N+](=O)[O-])c1)NCc1ccccc1`?
CRFBP-R2 block: -1; ABHD5-PLIN5 inh: 3; NOD2 RIPK2 PPI: -12; m5-HT2A agonist: 2; TLR4 MyD88 comp: 14; TLR9-MyD88 inh: -3

How did O=C(c1ccccc1F)N1CCC2CC1c1cc(N3CCCCC3)ccc12 (stereo not given) do in these assays?
CRFBP-R2 block: 13; ABHD5-PLIN5 inh: 10; NOD2 RIPK2 PPI: -3; m5-HT2A agonist: 0; TLR9-MyD88 inh: 6

What do the screens show for `O=C(NCc1ccccc1)C1Cc2c(-c3ccc(Cl)cc3)ccnc2O1` (stereo not given)?
ABHD5-PLIN5 inh: -1; NOD2 RIPK2 PPI: 21*; m5-HT2A agonist: 3; NOD2 RIPK2 conf: 18; BLA counter: 1

What do the screens show for `CCCNC(=O)c1ccc(COc2cccc3ccccc23)o1`?
CRFBP-R2 block: 12; ABHD5-PLIN5 inh: 14; NOD2 RIPK2 PPI: 26*; m5-HT2A agonist: 0; TLR9-MyD88 inh: -1; NOD2 RIPK2 conf: 2; BLA counter: -4

What do the screens show for `Cc1noc2ncnc(Sc3ccccc3Cl)c12`?
CRFBP-R2 block: -1; ABHD5-PLIN5 inh: 14; NOD2 RIPK2 PPI: 28*; m5-HT2A agonist: -2; TLR4 MyD88 comp: 10; TLR9-MyD88 inh: 20; NOD2 RIPK2 conf: 23*; BLA counter: -6

Results for O=C1c2ccccc2C(c2nnnn2Cc2ccccc2)N1CCCN1CCOCC1 (stereo not given) ?
ABHD5-PLIN5 inh: 11; NOD2 RIPK2 PPI: -3; m5-HT2A agonist: -4

Results for Cc1cc(NC(=O)CSc2nc3cc(C(=O)NCCCOC(C)C)ccc3c(=O)n2Cc2ccco2)no1 ?
CRFBP-R2 block: -3; ABHD5-PLIN5 inh: -2; NOD2 RIPK2 PPI: 30*; m5-HT2A agonist: -2; TLR4 MyD88 comp: 2; TLR9-MyD88 inh: -5; NOD2 RIPK2 conf: -4; BLA counter: -1

What do the screens show for `COc1cc(C=O)ccc1OCc1ccncc1`?
CRFBP-R2 block: -6; ABHD5-PLIN5 inh: -11; NOD2 RIPK2 PPI: 6; m5-HT2A agonist: 1; TLR9-MyD88 inh: 18

What do the screens show for `Cc1cn2nc(N)c3ccccc3c2n1`?
CRFBP-R2 block: -3; ABHD5-PLIN5 inh: -5; NOD2 RIPK2 PPI: 37*; m5-HT2A agonist: 5; TLR4 MyD88 comp: -4; TLR9-MyD88 inh: 1; NOD2 RIPK2 conf: -4; BLA counter: 2

Compound activity as filed in PubChem.
